Source: PubChem BioAssay (several laboratories)
SKN-1 inh: suppressors of acrylamide-induced Pgst-4::GFP reporter in worms, primary screen, SKN-1 inhibitor project, whole organism, uHTS, GFP/RFP fluorescence ratio, strain VP596 | inhibition, % at 21.8 µM | 360,000 tested, 0.49% active | AID 624304, 2012 | C. elegans VP596 Pgst-4::GFP/RFP ratio, 24 h;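 active = interference check ratio from 0.5 to 1.5 plus GFP to RFP signal ratio inhibition reaching or exceeding a fixed threshold, cut at about 30% in these data, passing the limit was not always enough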
M1 ag: human M1 muscarinic receptor agonists, primary screen, Fluo-8 calcium fluorescence, CHO-K1 cells, HTS; 360,000 tested, 0.33% active; AID 588814, 2011; activation, % at 3 µM; Muscarinic acetylcholine receptor M1 (Homo sapiens), P11229; CHO-K1 hM1, agonist mode; 0% DMSO, 100% acetylcholine EC100;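 active = activation above the run's mean compound activation plus 3 SD, cut at about 16% in these data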;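 note: peak over basal fluorescence ratio within a 140 s kinetic read after compound addition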
Target sequence (P11229 whole entry, looked up): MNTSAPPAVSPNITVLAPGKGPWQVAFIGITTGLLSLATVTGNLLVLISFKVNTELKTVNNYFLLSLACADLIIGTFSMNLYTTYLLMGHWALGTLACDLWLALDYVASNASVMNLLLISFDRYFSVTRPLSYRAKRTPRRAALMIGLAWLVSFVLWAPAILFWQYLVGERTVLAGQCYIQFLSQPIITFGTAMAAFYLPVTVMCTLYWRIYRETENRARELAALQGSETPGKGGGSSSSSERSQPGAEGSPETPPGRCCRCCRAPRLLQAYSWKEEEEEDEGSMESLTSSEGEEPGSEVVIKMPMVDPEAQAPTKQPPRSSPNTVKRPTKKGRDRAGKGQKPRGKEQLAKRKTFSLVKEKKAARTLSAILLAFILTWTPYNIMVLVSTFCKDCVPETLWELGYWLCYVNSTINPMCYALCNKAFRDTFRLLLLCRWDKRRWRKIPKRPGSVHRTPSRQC
ATG4B inh: ATG4B protease inhibitors, primary screen, biochemical, fluorescence, uHTS. ATG4B cleavage of LC3-PLA2, NBD-HPC fluorescence, 1 h. 340,000 tested, 0.51% active. inhibition, % at 8.33 µM; in the data active = inhibition above about 40%
M1 antag: human M1 muscarinic receptor antagonists, primary screen, CHO-K1 cells, Fluo-8 calcium fluorescence, 1536-well; Muscarinic acetylcholine receptor M1 (Homo sapiens), P11229; CHO-K1 hM1, ACh EC80 antagonist; inhibition, % at 3 µM; 360,000 tested, 1.3% active; AID 588852, 2011;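 active = percent inhibition above its own plate's cutoff, namely the mean of that plate's compound wells plus 3 SD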;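 note: peak over basal fluorescence ratio during 140 s after agonist addition; 0% = ACh EC80 plus DMSO and 100% = DMSO alone without agonist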
Myeloid diff MLP: induction of myeloid progenitor differentiation, primary screen, cell-based, flow cytometry, MLPCN library | calls only at 10 µM | AID 624256, 2012 | ER-HoxA9 myeloid progenitors, lysozyme-GFP differentiation | 360,000 tested, 1% active;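 active = normalized GFP-positive differentiation at or above the plate's own cutoff, the solvent-only control mean plus 3 SD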;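 note: cells exposed to compound for four days before flow analysis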
M1 PAM: human M1 muscarinic receptor positive allosteric modulators, primary screen, CHO-K1 cells, Fluo-8 calcium fluorescence, 1536-well; 360,000 tested, 0.088% active; activation, % at 3 µM; CHO-K1 hM1, ACh EC20; 0% = ACh EC20, 100% = maximal ACh; Muscarinic acetylcholine receptor M1 (Homo sapiens), P11229; in the data active = activation above about 19%, passing the limit was not always enough
Myeloid diff: inducers of myeloid progenitor differentiation, confirmation, cell-based, GFP/Mac1 flow cytometry, cherry pick 01. shares compounds with Myeloid diff MLP. AID 651706, 2012. 2,300 tested, 2% active. calls only. ER-HoxA9 myeloid progenitors, GFP/Mac1 double-positive flow;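 active = share of green or green-and-red cells above 9 and 9% in run 1 or 4 and 3% in run 2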
GFP autofluor: flagged as fluorescent in myeloid differentiation counter-screen; shares compounds with Myeloid diff MLP; ER-HoxA9 myeloid progenitors, no estrogen, GFP autofluorescence flow cytometry; vehicle wells 0%, positive control 100%; fluorescence response, % (concentration not given with the values); 2,300 tested, 7.4% active;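 active = over 5% cells positive for green fluorescent reporter, or over 2% positive for both it and APC stain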;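 note: range taken on the double positive population between DMSO and positive control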
An asterisk follows results filed as active; i = inactive; nt = no result shown; + = active, no number. In the library only some 3.5% were active in any assay of this set; here they are far more common.

SMILES	SKN-1 inh	M1 ag	ATG4B inh	M1 antag	Myeloid diff MLP	M1 PAM	Myeloid diff	GFP autofluor
NNC(=O)c1ccc(COc2ccc(Br)cc2)o1	-9.0	-0.2	-9.0	-4.7	i	10.8	i	0.0
CC1c2cc3c(cc2CCN1C(=O)c1cccc(Cl)c1)OCCCO3 (centres undefined)	8.4	-5.4	-5.8	2.3	i	-6.1	nt	nt
CC(=O)N1c2ccccc2Sc2ccc3ccccc3c21	22.7	-7.2	nt	-7.4	i	1.6	nt	nt
Cc1ccccc1CN(C)C[C@@H]1OCc2cnnn2CCCC(=O)N([C@H](C)CO)C[C@H]1C	8.9	-7.3	nt	-3.1	i	4.1	nt	nt
Cc1cccc(C(=O)NC2CCN(CC(=O)N3CCOCC3)CC2)c1	-1.3	-1.7	-4.8	4.1	i	1.5	nt	nt
COc1cc(-c2ncc3ccccn23)cc(OC)c1OC	13.1	-1.2	-1.8	-4.3	+	6.4	i	0.0
O=C(NCc1ccc(F)cc1)c1cc(-c2ccccn2)nc2ccc(S(=O)(=O)N3CCOCC3)cc12	5.2	-2.0	nt	10.1	i	-8.0	nt	nt
COc1ccc(C2SCCN2S(=O)(=O)c2ccc(NC(C)=O)cc2)cc1 (centres undefined)	1.5	0.0	-3.9	-14.7	+	8.1	i	0.0
CC(=O)n1cc(C2C(=O)CCCC2=O)c2ccccc21	-16.9	-1.4	-8.8	-15.7	i	0.7	i	0.8
Cc1cc(OCc2cc(C(=O)N3CCN(CC4CC4)CC3)no2)cc(C)c1Cl	8.1	-3.0	3.1	0.1	i	-7.7	nt	nt
O=C(CCNC(=O)c1ccc(Br)cc1)Nc1ccccc1N1CCOCC1	0.7	-1.8	-0.2	-13.1	i	11.7	i	0.0
CN(CC(=O)Nc1ccc(F)c(F)c1F)C(=O)C1COc2ccccc2O1 (centres undefined)	-2.5	-2.2	0.5	-6.5	i	7.9	nt	nt
Cn1c(=O)[nH]c(=O)c2c1nc(Br)n2Cc1cccc(Br)c1	-1.3	5.6	-0.7	0.2	i	2.1	i	0.0
Cc1ccc(C(=O)N/C(=C\c2cccs2)C(=O)NCCCN2CCOCC2)cc1	0.3	-0.5	-5.3	-2.7	i	14.7	nt	nt
CCN1CCc2c(sc(NC(=O)c3ccc(S(=O)(=O)N4CCOCC4)cc3)c2C(N)=O)C1	-0.7	-9.5	-9.7	-10.0	i	3.4	nt	nt
COc1ccc(C(=O)CSc2ncnc3nc[nH]c23)cc1	-21.5	2.0	-5.5	-13.1	+	11.6	i	0.2
Cc1ccc(NS(=O)(=O)c2ccc(Cl)c(C(=O)Nc3ccccc3-c3nc4ccccc4[nH]3)c2)cc1C	-0.8	-0.5	26.4	11.4	i	-9.6	i	0.0
COc1ccc(CN(C(=O)CN2C(=O)COc3ccccc32)C2CCCC2)c(OC)c1	10.8	6.0	4.0	1.9	i	-6.8	i	0.2
COc1ccc(CN(C(=O)CN2C(=O)C(C)Oc3ccccc32)C2CCCC2)c(OC)c1 (centres undefined)	0.0	-3.2	2.9	0.6	i	0.2	nt	nt
CC(C(=O)NC1CCCC1)n1c(C2CCCC2)nc2ccccc21 (centres undefined)	2.4	nt	nt	nt	i	nt	nt	nt
CCN(CC)S(=O)(=O)c1ccc(N/N=C/c2ccc(O)cc2)nc1	-1.5	-5.2	12.1	-7.8	i	9.5	i	0.0
O=C(OCc1ccc(Br)cc1)c1cccnc1	1.8	0.1	-6.9	-10.2	i	17.0	nt	nt
CCN=C(Nc1cccc(F)c1)SC1CC(=O)N(c2ccc(OC)cc2)C1=O (centres undefined)	13.9	-3.9	-16.6	20.8	i	-16.4	nt	nt
